# High-throughput results: PubChem BioAssay, several laboratories
# HMGR II inh: blocks class II HMG-CoA reductase of Enterococcus faecalis; AID 1066; inhibition, % at 10 µM; 0.41% of 190,000 active; purified E. faecalis HMGR, NADPH absorbance 340 nm kinetic;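 active = inhibition above a set limit, the median over all tested compounds plus 3 SD, cut at about 9.5% in these data; inconclusive = no clear call, values can overlap the other calls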;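 also: enzyme runs in reverse so mevalonate oxidation gives rising NADPH absorbance; 0% = complete reaction with DMSO and 100% = background rate lacking mevalonate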
# 14-3-3 Bad PPI: disrupts binding of bovine 14-3-3 zeta to phospho-Bad peptide | TR-FRET 14-3-3zeta/Dy647-pBad peptide displacement, 1 h | inhibition, % at 21.7 µM | 0.71% of 220,000 active | AID 781;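 active = inhibition above about 70%, limit read from the data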;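 also: 0% = full 14-3-3 plus peptide FRET controls and 100% = background without 14-3-3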
# Target sequence (P63103 whole entry, looked up): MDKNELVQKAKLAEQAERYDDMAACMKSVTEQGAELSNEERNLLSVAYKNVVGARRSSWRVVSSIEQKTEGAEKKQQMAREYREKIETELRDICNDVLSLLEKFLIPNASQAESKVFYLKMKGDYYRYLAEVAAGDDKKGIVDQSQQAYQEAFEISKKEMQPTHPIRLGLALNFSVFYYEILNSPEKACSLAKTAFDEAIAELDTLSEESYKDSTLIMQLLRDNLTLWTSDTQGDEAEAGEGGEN
# L929 necroptosis: L929 zVAD cell death inhibition; L929 zVAD necroptosis rescue, ATP luminescence, 24 h; with zVAD 60 µM; viability rescue, % at 10 µM; 0.38% of 220,000 active;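 active = activation, scaled between plate controls, above about 75%, limit read from the data; inactive = activation under that limit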;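 also: 0% = zVAD with DMSO and 100% = DMSO alone without zVAD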
# ROMK primary: modulates human ROMK potassium channel activity | 2% of 130,000 active | AID 1918 | Tet-inducible ROMK, thallium flux fluorescence; actives lie on both sides | B-score at 10 µM | P48048;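 active = signal ratio slope over the read window, or its plate-corrected B-score, at least 3 SD from the plate mean, either direction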;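 also: B-score of the F/F0 ratio slope over 7 to 12 s after thallium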
# TNF death inh: inhibitors of TNF-alpha induced necroptosis in Jurkat FADD-/- cells; Jurkat FADD-/- TNF necroptosis rescue, ATP luminescence, 24 h; 0 = TNF only, 100 = no-TNF cells; activation (protection from cell death), % at 10 µM; 0.068% of 220,000 active; AID 463075;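 active = activation, meaning protection from cell death, of at least 50% relative to plate controls; inactive = activation below 50%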;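 also: necroptosis triggered by 40 ng/mL TNF-alpha added together with compound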
# m-calpain inh: calpain II (pig) inhibition; 0.37% of 220,000 active; purified calpain II, fluorogenic peptide substrate, 30 min; AID 1236; inhibition, % at 16 µM;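 active = inhibition above about 50%, limit read from the data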
# ROMK retest: retested hit modulating human ROMK potassium channel | shares compounds with ROMK primary | ROMK thallium flux, fluorescence ratio; stronger effect = lower value | normalized thallium flux (F/F0 slope) at 10 µM | 54% of 3,000 active;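 active = Flux at 10 µM at least 3 SD below or above vehicle control mean in one or both replicates; inconclusive = no clear call, values can overlap the other calls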
# Starred values were filed as active, the others as inactive; ? = inconclusive; · = no result shown. This is a sample that favours compounds with a hit; in the whole collection about 3% have one here.
SMILES,HMGR II inh,14-3-3 Bad PPI,L929 necroptosis,ROMK primary,TNF death inh,m-calpain inh,ROMK retest
COc1cccc(C(=O)O/N=C(\C)c2cnccn2)c1,-7.3,-5.3,0.5,-3.6*,0.8,-10.6,0.0635*
Cc1cc(NCCCn2ccnc2)n2ncc(-c3ccc(Cl)cc3)c2n1,1.7,1.1,72.0,·,-4.2,-44.0,·
C#Cc1ccc([C@@H]2C=C(C(=O)N3CCN(Cc4ccc5c(c4)OCO5)CC3)O[C@H](OCCCCO)C2)cc1,-3.1,-3.4,-0.1,·,0.9,-20.4,·
COc1cc(NC(=O)CSc2ncnc3c2cnn3Cc2ccccc2)cc(OC)c1,-4.4,25.2,-0.3,0.103,-1.6,24.3,·
N#C/C(=C\c1ccc(N2CCOCC2)o1)c1nc2ccccc2[nH]1,-0.9,-35.2,2.9,·,-0.7,-14.4,·
CCCCN(C(=O)c1cccc2c(=O)c(C)c(-c3ccccc3)oc12)c1ccccc1,-3.6,11.2,-0.8,-3.7*,-0.9,42.6,0.0628*
O=C(Nc1cccc(N=Cc2cc(Cl)cc(Br)c2O)c1)c1ccco1,-0.2,-2.2,0.7,4.08*,-0.5,-26.4,0.114*
CCOC(=O)Cn1nc(-c2ccccc2)c2cnc3ccc(CC)cc3c21,2.2,33.9,61.9,-0.000301,-3.0,-10.8,·
Oc1[nH]c2ccccc2c1N=Nc1ccccc1,·,-6.0,72.5,·,1.1,13.0,0.0679*
O=C(Nc1ccc2ccccc2c1)N1CCN(c2ncccc2C(F)(F)F)CC1,-0.2,-2.7,-0.2,-3.93*,-0.8,-13.4,0.0617*
Cc1c(N)cc[n+](CC(=O)c2ccccc2)c1C,2.6,-10.4,3.8,·,-1.6,-27.5,·
Cc1nn(-c2ccccc2)c(Cl)c1/C=C1\SC(=S)N(CCCCCC(=O)O)C1=O,·,2.1,0.8,·,2.8,28.1,·
COc1ccc(C(=O)/C=C/c2cn(CC(O)CN3CCN(C)CC3)c3ccccc23)cc1OC (centres undefined),·,0.9,-0.3,·,2.0,-14.2,0.0594*
CC1=NN(c2ccc(Cl)c(C(=O)O)c2)C(=O)/C1=C\c1ccc(-c2ccc(C(=O)O)cc2)o1,-6.1,-24.9,3.7,1.45,-0.1,-47.3,·
COc1ccc(S(=O)(=O)N2CCCCC2)cc1C(C)C,-3.8,-1.4,-0.3,·,-1.0,33.6,0.0529*
CCN(CC)S(=O)(=O)c1ccc(N2CCCC2)c(NC(=O)CC(C)(C)C)c1,·,8.0,0.2,·,2.5,10.9,·
COc1ccc(C2C(C#N)=C(N)Oc3c2ccc2cccnc32)cc1OC (centres undefined),-1.6,-17.4,-1.1,6.72*,-7.3,-7.8,0.0774
O=C(Cn1cc[n+](CC(=O)c2ccc(Cl)cc2Cl)c1)c1ccc(Cl)cc1Cl,·,8.3,1.0,-2.97*,-9.3,-1.9,0.0803
CC(=O)c1ccc(N/N=C(/C(N)=O)C2=NC(C)(C)Cc3ccccc32)cc1,1.1,-0.2,74.1,-5.39*,-11.9,18.6,0.0485*
COc1ccc(C(=O)N/C(=C\c2ccco2)C(=O)OCc2ccco2)cc1,·,-1.0,0.4,-0.727,8.2,-8.0,·
Cc1ccc(C2CC(=O)NC(SCC(N)=O)=C2C#N)s1 (centres undefined),5.1,-2.0,2.1,-0.799,1.4,-4.9,·
Cc1nnc(-c2cnn(C)c2N)n1CCCN1CCOCC1,0.9,-5.0,0.0,-0.221,-3.1,-13.0,·
NS(=O)(=O)c1cccc(NC(=O)Cn2cc(C(F)(F)F)cc(Cl)c2=O)c1,·,0.5,0.1,·,2.1,19.5,·
CN1CCN(/N=C/c2ccc(-c3ccc([N+](=O)[O-])cc3Cl)o2)CC1,-2.9,-9.9,10.7,-3.85*,4.3,6.2,0.0447*
COc1ccc(/C=N/NC(=O)c2cc(C34CC5CC(CC(C5)C3)C4)[nH]n2)cc1OC,-3.9,9.6,13.9,·,3.0,-82.4,·
COc1cc(/C=C/C(=O)OCC(=O)NC2CC2)cc(S(=O)(=O)N2CCc3ccccc32)c1OC,-2.7,-1.2,1.1,-17.7*,1.0,5.0,0.0708
COc1nccnc1NS(=O)(=O)c1ccc(N/C=C2\CCCCC2=O)cc1,-4.0,-1.5,-1.2,0.75,-0.1,33.1,·
Cc1cc(-c2ccc(NC(=O)[C@@H]3CCCC[C@@H]3C(=O)O)c(C)c2)ccc1NC(=O)[C@@H]1CCCC[C@@H]1C(=O)O,-2.0,-2.6,1.5,0.199,-0.2,34.6,·
